PPC-1+TRAIL kill: compounds killing PPC-1 cancer cells with TRAIL present (potentiator screen, no TRAIL-free arm); PPC-1 cells + TRAIL, ATPLite viability luminescence; cell killing (% activity), % at 4 µM or 5 µM; 220,000 tested, 0.41% active; AID 1443;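 active = cell killing above 50% in the first pass at 4 µM, then a duplicate retest at 5 µM averaging 50% or more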;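 note: plate controls were cells with TRAIL plus DMSO for no effect and medium-only wells lacking cells for full effect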
CF NFkB block: inhibitors of cystic fibrosis induced NF-kB. KKLEB NF-kB-GFP reporter, PAF-induced, GFP fluorescence overnight. inhibition, % at 5 µM. 360,000 tested, 0.86% active. AID 588850;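 active = at least 50% inhibition at 5 µM, scaled per plate between neutral and stimulator controls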;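 note: PAF is a Pseudomonas aeruginosa culture filtrate used as stimulus; plate controls were PAF-stimulated DMSO wells for no effect and unstimulated DMSO wells for full effect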
KKLEB tox: reduces viability of KKLEB cystic fibrosis airway cells; KKLEB CF airway cells viability, ATPlite luminescence, overnight; active compounds read low; cells stimulated with P. aeruginosa culture filtrate; activity change (cytotoxicity), % at 5 µM; 360,000 tested, 0.36% active;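 active = corrected activity change at or below -50% at 5 µM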
HIF-2a block: blocks HIF-2a reporter activity; 786-0 RCC cells HIF-2a reporter, luciferase luminescence, overnight; inhibition, % at 18.8 µM; 360,000 tested, 0.72% active; AID 624352;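 active = inhibition of the luminescence signal of 40% or more relative to plate controls, in a single-dose primary screen at 18.75 µM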
Peg3 prom inh: Peg3 promoter activity inhibition | HeLa PEG-Prom luciferase reporter, luminescence, overnight | inhibition, % at 20 µM | 360,000 tested, 1.7% active | AID 588405;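 active = inhibition of at least 50% at 20 µM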
C8 TRAIL sens: caspase-8 TRAIL sensitization | NB7+C8 cells + TRAIL, ATPlite viability luminescence | inhibition (viability loss, TRAIL sensitization), % at 10 µM | 360,000 tested, 1% active;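 active = compounds causing at least 50% loss of cell viability in the single-dose screen, relative to plate controls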
Active calls of the source: *; . = no result given; ! = not confirmed by another sample. Most compounds without a hit are left out; they make up all but 3.1% or so of the library.

SMILES | PPC-1+TRAIL kill | CF NFkB block | KKLEB tox | HIF-2a block | Peg3 prom inh | C8 TRAIL sens
CCC(C)Sc1cc(-c2nc3ccc(C)cn3c2NCc2ccccc2)ccc1OC (stereo not drawn) | . | 58* | -32 | -120 | 96* | 84*!
C#CCOCCOCCOCCNc1nc(N2CCN(C(=O)[C@H](CCCCN)n3cc([C@@H](N)[C@H](C)CC)nn3)CC2)nc(N2CCN(C(=O)[C@H](CCC(=O)O)n3cc([C@@H](N)CCSC)nn3)CC2)n1 | . | 22 | -4 | 3 | -12 | -12
O=C(Nc1cccc(Cl)c1)Nc1cnccn1 | . | 24 | -5 | -78 | -45 | -7
CC(C)C(=O)Nc1ccc(NC(=O)c2ccccn2)cn1 | 20 | 2 | 3 | 26 | 26 | 48*
CC(C)N(C)c1ncnc2c1ncn2[C@H]1CN(Cc2cccs2)C[C@@H](CO)O1 | . | 4 | 0 | 1 | 10 | 11
COc1cccc(NC(=O)CN(C)C(=O)c2cc(-c3cccc(Br)c3)nc3ccccc23)c1 | . | -25 | -7 | -9 | 71* | 35
O=C(CCl)c1ccc2c(c1)CCN2C(=O)C1CC1 | 7 | . | . | . | . | .
COc1c(OC(C)=O)ccc(/C=C/c2ccc3cccc(OCc4ccccc4)c3n2)c1[N+](=O)[O-] | 21 | 20 | -23 | -174 | -106 | 49*
CCC(=O)c1ccc2c(c1)OCCO2 | 29 | 25 | 1 | -18 | -1 | 7
CN(C)CCOc1ccc(-c2c(-c3ccsc3)sc3ccccc23)cc1 | . | 42 | -31 | -2 | 98* | 17
Cc1cccc(/C(N)=N/OC(=O)c2ccc(Cl)cc2Cl)c1 | 46 | -25 | -16 | -108 | -130 | 62*
COC(=O)c1cccc(CN2C(=O)C(C)Sc3ccc(C(C)=O)cc32)c1 (stereo not drawn) | . | 3 | -4 | -136 | -138 | -5
COc1c(Br)cc(Br)cc1/C=N/NC(=O)c1ccncc1 | 9 | -9 | 7 | 9 | 18 | 1
COc1ccc2cc3cc(C(=O)N4CCCCCC4)oc3nc2c1 | . | -9 | -5 | -44 | -75 | 50*
CC(C)=C(NC(=O)c1ccccc1)C(=O)NC(Cc1ccccc1)C(=O)O (stereo not drawn) | . | -5 | 4 | 4 | 8 | 6
O=C(CCCN1C(=O)/C(=C\c2ccccc2)SC1=S)Nc1cccc(C(=O)O)c1 | . | -16 | 4 | 3 | -18 | 7
Cc1cc(C)c(NC(=S)NC(NC(=O)c2ccccc2)C(Cl)(Cl)Cl)c(C)c1 (stereo not drawn) | 6 | 12 | -12 | -5 | 69* | 11
C[C@@H]1CN([C@H](C)CO)C(=O)CCCn2cc(nn2)CO[C@H]1CN(C)S(=O)(=O)c1ccc2ccccc2c1 | . | -26 | 0 | -1 | -9 | -27
O=C1C(=C2CCc3ccccc32)Cc2ccccc21 | . | -41 | -19 | -225 | -302 | 51*
COc1ccc(-c2cn3c(C)c(C(=O)N4CCCc5ccccc54)sc3n2)cc1 | . | -47 | 12 | -67 | -4 | 26
C[C@]12C=CC(=O)C=C1CC[C@H]1[C@@H]3C[C@@H](O)[C@](O)(C(=O)CO)[C@@]3(C)C[C@H](O)[C@@]12F | 16 | 77* | -16 | 23 | -9 | -1
Oc1ccc(-c2nnc(SCC3CCCCC3)o2)cc1 | 15 | -8 | -3 | -244 | -312 | 72*
Oc1c(Br)cc(Br)cc1C=Nc1ccc2c(c1)OCCO2 | 26 | 36 | 18 | 9 | 24 | -12
Oc1ccc(C=NNC(=S)Nc2cccnc2)nc1 | . | 5 | 16 | -45 | 10 | 22
COc1ccc(/C=C(/C(=O)c2cccs2)N2C=CC=CC2=C(C#N)C#N)cc1 | 20 | 29 | -22 | 1 | 94* | -10
SMILES | PPC-1+TRAIL kill | CF NFkB block | KKLEB tox | HIF-2a block | Peg3 prom inh | C8 TRAIL sens
CCc1nc(C)cn1S(=O)(=O)c1ccc([N+](=O)[O-])cc1 | 8 | -23 | 15 | 13 | 5 | -4
CCCCN(CCCC)C(=S)N/N=C/c1c(C)[nH]n(-c2ccccc2)c1=O | 30 | -15 | -7 | 1 | 72* | 8
C[C@H](CO)N1C[C@H](C)[C@@H](CN(C)Cc2ccc(-c3ccccc3)cc2)Oc2c(NC(=O)Nc3ccc4c(c3)OCO4)cccc2C1=O | . | 6 | -2 | -46 | 94* | 20
C/C(=N\Nc1nc2ccccc2[nH]1)c1ccc2c(c1)OCCO2 | 32 | 18 | -16 | -133 | -125 | 40
CCc1ccccc1NC(=O)C1CCN(S(C)(=O)=O)CC1 | . | 1 | -1 | 11 | 4 | -22
COc1cc(/C=C2/SC(=Nc3ccc(O)cc3)NC2=O)ccc1O | 1 | 71* | 3 | 13 | -57 | 2
